# In ChEMBL document CHEMBL4513216, “Probing the Open Global Health Chemical Diversity Library for Multistage-Active Starting Points for Next-Generation Antimalarials” (ACS Infect Dis, 2020):
# Among all 68,000 compounds or so, about 2,700 (4%) showed an effect of 50% or more. This excerpt belongs to a sample that is enriched for strong results.
# Test system: Plasmodium berghei
# Experiment: Screen against P. berghei liver stage (PbLuc), transformed with Luciferase, at 2uM
# Format: functional, HepG2
# Settings: tested at 2 uM
row,SMILES,INHIBITION
1,COC(=O)C1CCN(C(=O)Cn2nc(C)nc2-c2ccccc2)CC1,50.32%
2,Cc1nnc(NC(=O)NCCN(C(=O)OC(C)(C)C)C2CC2)s1,-25.33%
3,CN1C(=O)CCC12CCN(c1ccc(C#N)cn1)CC2,5.22%
4,Cc1nc(CN2C[C@H]3C[C@H](C(=O)NCC4CC4)N(C)[C@H]3C2)cs1,55.66%
5,Cc1cc(=O)[nH]c(NCCNC(=O)CN2CCCCCC2)n1,56.93%
6,Cc1cnc(CN(Cc2ccc(Cl)s2)C2CCN(C)C2)o1 (centres undefined),14.83%
7,Cc1ncc(CNC(=O)CCc2c(C)noc2C)c(C2CCCN2C)n1 (centres undefined),58.18%
8,Cc1ccc(-c2noc([C@H](N)CC(C)C)n2)nn1,24.55%
9,Cn1c(CNc2c(F)cccc2-n2cccn2)cc(=O)n(C)c1=O,32.14%
10,CC(C)CN(CC(O)c1ccc(F)cc1)C(=O)c1cnsn1 (centres undefined),-36.72%
11,Cc1cccc(C(=O)N2CCCC2c2c(C)n[nH]c2C)c1 (centres undefined),41.84%
12,CCC(CC)(CCO)CNC(=O)c1ccon1,34.69%
13,Cc1cc(C)nc(N2CCOC(C)(C(=O)N(C)C)C2)n1 (centres undefined),19%
14,CS(=O)(=O)N1C[C@H]2CC[C@@H](C1)N(Cc1ccc3nsnc3c1)C2,6.3%
15,COCCC1COC2(CCN(C(=O)c3cccnc3)CC2)C1 (centres undefined),1.81%
16,Cc1noc(C)c1CCC(=O)N1CCN(CCn2cncn2)CC1,33.75%
17,Cc1nc2c(c(NC3CC3)n1)CCN(C(=O)CCO)CC2,-10.44%
18,Cc1ccc(C(=O)N2CCN(Cc3ccc(C#N)cc3)CC2)n1C,28.18%
19,C=C(C)COc1cccc(CN(C)C(C)c2ccncn2)c1 (centres undefined),53.17%
20,CCN(Cc1nc(COC)no1)C[C@]1(O)CCCN2CCCC[C@@H]21,21.67%
21,O=C(CCn1cncn1)N1C[C@@H]2CC[C@H]1CN(Cc1cccnc1)C2,44.37%
22,CC(C)C(=O)N(C)Cc1nnc2n1CCCCC2,21.82%
23,COCCN1CCN(CCCS(=O)(=O)N(C)C)CC1C (centres undefined),25.35%
24,Cc1cc(=O)n2ncnc2n1CC(O)c1cc(F)ccc1F (centres undefined),6.97%
25,COc1ccc(-n2nnnc2C(C)(C)Nc2ccc(C)cc2C)cc1,57%
26,CC/C=C(/C)C(=O)NS(=O)(=O)c1ccc(C#N)cc1C(F)(F)F,6.08%

row,SMILES,INHIBITION
1,Cc1nc(C2CCCN(C(=O)c3ccoc3)C2)no1 (centres undefined),-3.64%
2,O=C(c1cc(CC2(NCC3CCCCC3)COC2)no1)N1CCCCC1,54.01%
3,CCS(=O)(=O)CC(=O)Nc1ccccc1N1CCc2ccccc21,6.07%
4,CN1CCCCCC1C(=O)NCCCn1ncc2ccccc21 (centres undefined),54.78%
5,O=C(NCCCO)c1cc(-c2cc[nH]n2)n2ccccc12,-50.4%
6,CC(C)CCN(C)Cn1ncc2cn(-c3ccccc3)nc2c1=O,19.45%
7,CN(C)c1ccc(C(=O)Nc2ccn(Cc3ccccn3)n2)cn1,-44.17%
8,CCc1nccn1CCC(=O)N1CC(=O)N(c2ccccc2C)CC1C (centres undefined),26.21%
9,Cc1cc(C)n(CC(C)CNC(=O)N(C)Cc2cc(C)on2)n1 (centres undefined),0.89%
10,c1cncc(OCC2CN(Cc3ccsc3)Cc3nccn3C2)c1 (centres undefined),45.82%
11,CCC1=N[C@@]2(CC[C@@H]3CN(S(=O)(=O)CC(C)C)C[C@@H]32)C(=O)N1CC,47.53%
12,Cc1csc(N2CCN(Cc3ccccn3)CC2C)n1 (centres undefined),-13.94%
13,Cc1nc(-c2ccncc2)ncc1C(C)NC(=O)Cn1ccccc1=O (centres undefined),10.02%
14,CCN(C(=O)CS(=O)(=O)c1cc(OC)c(OC)cc1C)C1CC1,35.41%
15,Cc1n[nH]cc1C(=O)NCc1cccnc1N1CCc2ccccc2C1,18.63%
16,CC(C)Oc1ncc(C(=O)N2CCC(CC(N)=O)CC2)cc1Cl,64.9%
17,Cc1c(F)cccc1S(=O)(=O)NCC(C)(C)CC(C)O (centres undefined),15.2%
18,CC(=O)Nc1nc(C(=O)N2CCCCC2Cn2cc(C)cn2)cs1 (centres undefined),-7.73%
19,Cc1nc(CN2CCCCC2CCc2ccc(O)cc2)co1 (centres undefined),0.58%
20,O=c1c2sccc2nc2n1CCN(Cc1ccccc1C(F)(F)F)CC2,26.56%
21,CN(C)C(=O)CN1CCC2(COCc3cnc(-c4cccnc4)nc32)C1 (centres undefined),-55.8%
22,O=C(N[C@@H]1CN(CC2CC2)[C@@H]2CCCO[C@@H]21)c1cscn1,17.24%
23,Cc1ccc(CN2CCOC3(CCN(C(=O)C4CC=CC4)CC3)C2)cc1,-41.1%
24,COCCN1CCC12CCN(c1ncccn1)C2 (centres undefined),30.96%
25,COCCN1CCC(Cc2cnc(-c3ccccc3C(=O)O)cn2)CC1,20.44%
26,CC(C)c1noc(CN2CCN(C(=O)c3cccnc3O)CC2)n1,-2.82%

row,SMILES,INHIBITION
1,CN(C)CCNC(=O)c1cnc2c(c1)nc(-c1ccccc1Cl)n2C,-1.73%
2,CN(Cc1ccccc1F)C(C(N)=O)c1ccccc1 (centres undefined),24.62%
3,CSCCCN1CCCC1c1noc(C(C)C)n1 (centres undefined),5.05%
4,Cn1cc(C(=O)Nc2ccc3c(c2)CN(C(=O)C2CC2)CC3)nn1,0%
5,CN(C)C[C@H]1C[C@@H]2CN(C(=O)c3ccco3)C[C@@H]2O1,10.49%
6,Cc1ccc(C(=O)N2CCN(C(=O)C(C)n3ccnc3)CC2)cc1F (centres undefined),38.65%
7,Cc1cc(C)n(C2CCCN(C(=O)CCCc3ccccn3)C2)n1 (centres undefined),-5.15%
8,O=C(CCNS(=O)(=O)c1ccc(F)cc1)NCc1ccoc1,12.01%
9,COc1ccc(C(=O)NCc2ccco2)nn1,65.1%
10,N#Cc1ccc(C(=O)N2CCC(Oc3ccc(C#N)cn3)CC2)cc1,20.49%
11,COc1ccc(CN2C[C@@H]3COC[C@@H](N4CCN(C)CC4)[C@@H]3C2)cc1,-54.53%
12,Cc1cc2cc(Nc3c(C#N)c(=O)n(C)c(=O)n3C)ccc2[nH]1,13.53%
13,Cc1cnc(N2CCC3(CC(=O)N(Cc4csc(C)n4)C3)C2)nc1 (centres undefined),25.43%
14,COc1cc(Cl)ccc1C(=O)NCc1n[nH]c(C)n1,29.39%
15,COc1ccc(OC)c(CN2CCN(Cc3cscn3)CC2)c1,1.3%
16,Fc1cccnc1O[C@@H]1CN(Cc2ccccn2)[C@@H]2CCCO[C@@H]21,66.64%
17,COCCc1noc(CN2CC(n3nc(C)cc3C)C2)n1,65.39%
18,Cn1cc(CN2C[C@H]3CCC[C@@]3(COc3ccccn3)C2)cn1,4.38%
19,O=C(c1cccs1)N1CC[C@H]2C[C@@H](c3nnc(C4CC4)o3)O[C@@H]2C1,31.41%
20,O=C(NCC1CC1)[C@@H]1CCO[C@@H]2CCN(Cc3ccsc3)C[C@H]21,28.38%
21,COc1ccc(NC(=O)C2CC(=O)n3cnnc3S2)cc1 (centres undefined),6.05%
22,O=C1[C@H]2CN(Cc3ccccc3)C[C@H]2CN1c1cncnc1,37.15%
23,CC(C)(C)C(=O)NS(=O)(=O)c1ccc(C#N)c(C(F)(F)F)c1,1.52%
24,O=C(CN1CC(c2nc(-c3ccco3)no2)C1)NCc1ccc(F)cc1,25.69%
25,COc1ccc(Cl)cc1-n1nc(C2CCCC2)nc1Cn1cnnn1,31.51%
26,O=C(Nc1ccc2c(c1)OCO2)N1CCN(CCn2cccn2)CC1,43.57%

row,SMILES,INHIBITION
1,CCc1nc(C)c(CN2CCN(c3ncnc4c(C)csc34)CC2)[nH]1,-3.25%
2,C=C(C)COc1cccc(C(=O)N(CC)Cc2nccn2C)c1,52.98%
3,Cc1nc(C)n(CC2CCCN2CC(=O)Nc2ccncc2)n1 (centres undefined),-40.36%
4,CNc1cc(C2CN(C(=O)c3cscn3)CCO2)nc(C)n1 (centres undefined),26.69%
5,Clc1ccc(C2(CNC3=NCCN3)CC2)cc1,53.98%
6,CS(=O)(=O)CCC(=O)Nc1cc(Cl)c(Cl)cn1,38.49%
7,COc1cc(NCc2ncc[nH]2)ccc1Br,44.23%
8,CS(=O)(=O)N1CCCCC12CCCN(Cc1nccs1)C2 (centres undefined),-14.74%
9,COc1ccnc(N2CCN(C(=O)Cc3csc(C)n3)CC2)n1,51.35%
10,CC(C)CC(NC(=O)c1cccs1)c1nc2cccnc2n1C (centres undefined),-19.86%
11,Cc1cc(CNc2ccc3nc(C4CC4)sc3c2)no1,53.63%
12,Cc1nn(-c2ccccc2)cc1C(=O)N1CCCN2CCCC2C1 (centres undefined),20.11%
13,O=C(NC1CC1)[C@H]1C[C@H]2OCC[C@H]2N(Cc2ccc3ccccc3n2)C1,0.91%
14,CCCSCC(=O)N1C[C@@H]2CC[C@H]1CN(Cc1cccnc1)C2,16.1%
15,COC(=O)NCC(=O)NCC(C)(C)c1cccc(Br)c1,19.07%
16,C[C@@H]1CN(C(=O)c2cnc(C3CC3)nc2)CC[C@@]1(O)C1CCOCC1,11.63%
17,O=C(c1ccn(-c2cccc(F)c2)n1)N1CCN(CCO)CC1,19.12%
18,CCNc1nc(C)c(C(=O)N2CCC(C(O)Cc3ccccc3)CC2)s1 (centres undefined),15.73%
19,CC(C)N1CCC2(CCCN(C(=O)c3cncn3C)C2)CC1,51.36%
20,CCOc1ccc(C(=O)N(CCOC)Cc2c(C)nn(CC)c2C)o1,65.1%
21,Cc1nnc(NC(=O)CN2CCc3nn(C)c(=O)cc3C2)s1,23.27%
22,CCc1ccc2c(c1)C(CCNC(=O)Cc1ccc(F)cc1)C(=O)N2 (centres undefined),33.22%
23,O=C(Cc1csc(-c2ccco2)n1)N1CCSCC1,50.76%
24,CC(C)(CNc1ccc(S(=O)(=O)C(F)F)cc1)N1CCOCC1,5.02%
25,CCc1nnc(CN(C)C2CCCN(Cc3noc(C4CC4)n3)C2)o1 (centres undefined),-7.13%
26,CC1COCCN1Cc1nc(-c2ccc(Br)s2)no1 (centres undefined),17.31%
